# Measured values: the supplement of paper PMC8728848
# Only a selection was taken, and the strongest signals are over-represented in it overall.
# B1: CRT-1 (Homo sapiens), P27797 (protein)
# chain: MLLSVPLLLGLLGLAVAEPAVYFKEQFLDGDGWTSRWIESKHKSDFGKFVLSSGKFYGDEEKDKGLQTSQDARFYALSASFEPFSNKGQTLVVQFTVKHEQNIDCGGGYVKLFPNSLDQTDMHGDSEYNIMFGPDICGPGTKKVHVIFNYKGKNVLINKDIRCKDDEFTHLYTLIVRPDNTYEVKIDNSQVESGSLEDDWDFLPPKKIKDPDASKPEDWDERAKIDDPTDSKPEDWDKPEHIPDPDAKKPEDWDEEMDGEWEPPVIQNPEYKGEWKPRQIDNPDYKGTWIHPEIDNPEYSPDPSIYAYDNFGVLGLDLWQVKSGTIFDNFLITNDEAYAEEFGNETWGVTKAAEKQMKDKQDEEQRLKEEEEDKKRKEEEEAEDKEDDEDKDEDEEDEEDKEEDEEEDVPGQAKDEL
# Assays:
# Assay in all cases: glycan array binding signal (z-score within array); higher = stronger binding
# Settings in all cases: glycan notation: IUPAC condensed, linker removed
# Gal3S(b1-3)GalNAc = molecular target: Gal3S(b1-3)GalNAc
# Method in brief: (§1)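 Columns mapping to the same glycan were averaged after glycan names were converted to IUPAC-condensed notation. The data come from 3228 arrays in the Consortium for Functional Glycomics database, limited to those with an available protein sequence. Binding is reported as a within-array Z-score averaged across arrays of one protein sequence and across linkers.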
# Gal3S(b1-4)GlcNAc6S = molecular target: Gal3S(b1-4)GlcNAc6S
# Method in brief: as §1
# Gal6S(b1-4)Glc = molecular target: Gal6S(b1-4)Glc
# Method in brief: as §1
# Gal6S(b1-4)GlcNAc = molecular target: Gal6S(b1-4)GlcNAc
# Method in brief: as §1
# [1] = molecular target: GalNAc(b1-3)Gal(a1-4)Gal(b1-4)GlcNAc(b1-3)Gal(b1-4)Glc
# Method in brief: as §1
# GalNAc(b1-3)GlcNAc = molecular target: GalNAc(b1-3)GlcNAc
# Method in brief: as §1
# GalNAc(b1-6)GalNAc = molecular target: GalNAc(b1-6)GalNAc
# Method in brief: as §1
# [2] = molecular target: Glc(a1-6)Glc(a1-6)Glc(a1-6)Glc
# Method in brief: as §1
# [3] = molecular target: GlcNAc(a1-4)Gal(b1-4)GlcNAc(b1-3)Gal(b1-4)[Fuc(a1-3)]GlcNAc(b1-3)Gal(b1-4)[Fuc(a1-3)]GlcNAc
# Method in brief: as §1
# [4] = molecular target: GlcNAc(a1-6)Gal(b1-4)GlcNAc
# Method in brief: as §1
# [5] = molecular target: GlcNAc(b1-3)Gal(b1-4)GlcNAc(b1-2)[GlcNAc(b1-3)Gal(b1-4)GlcNAc(b1-6)]Man(a1-6)[GlcNAc(b1-3)Gal(b1-4)GlcNAc(b1-2)Man(a1-3)]Man(b1-4)GlcNAc(b1-4)GlcNAc
# Method in brief: as §1
# [6] = molecular target: GlcNAc(b1-3)Gal(b1-4)GlcNAc(b1-3)Gal(b1-4)GlcNAc(b1-2)Man(a1-3)[GlcNAc(b1-3)Gal(b1-4)GlcNAc(b1-3)Gal(b1-4)GlcNAc(b1-2)Man(a1-6)]Man(b1-4)GlcNAc(b1-4)[Fuc(a1-6)]GlcNAc
# Method in brief: as §1
# [7] = molecular target: GlcNAc(b1-3)Gal(b1-4)GlcNAc(b1-3)Gal(b1-4)GlcNAc(b1-3)Gal(b1-4)GlcNAc(b1-3)Gal(b1-4)GlcNAc(b1-2)Man(a1-3)[GlcNAc(b1-3)Gal(b1-4)GlcNAc(b1-3)Gal(b1-4)GlcNAc(b1-3)Gal(b1-4)GlcNAc(b1-3)Gal(b1-4)GlcNAc(b1-2)Man(a1-6)]Man(b1-4)GlcNAc(b1-4)GlcNAc
# Method in brief: as §1
# GlcNAc(b1-3)Man = molecular target: GlcNAc(b1-3)Man
# Method in brief: as §1
# [8] = molecular target: Neu5Ac(a2-3)Gal(b1-3)GlcNAc(b1-2)[Neu5Ac(a2-3)Gal(b1-3)GlcNAc(b1-4)]Man(a1-6)[Neu5Ac(a2-3)Gal(b1-3)GlcNAc(b1-2)Man(a1-3)]Man(b1-4)GlcNAc(b1-4)GlcNAc
# Method in brief: as §1
# [9] = molecular target: Neu5Ac(a2-3)Gal(b1-4)GlcNAc(b1-6)[Neu5Ac(a2-3)Gal(b1-3)]GalNAc
# Method in brief: as §1
# [10] = molecular target: Neu5Ac(a2-3)Gal(b1-4)[Fuc(a1-3)]GlcNAc(b1-3)Gal(b1-4)GlcNAc
# Method in brief: as §1
# [11] = molecular target: Neu5Ac(a2-3)[GalNAc(b1-4)]Gal(b1-4)GlcNAc(b1-3)GalNAc
# Method in brief: as §1
# [12] = molecular target: Neu5Ac(a2-6)Gal(b1-4)GlcNAc(b1-2)Man(a1-3)[GlcNAc(b1-2)Man(b1-4)GlcNAc(b1-2)Man(a1-6)]Man(b1-4)GlcNAc(b1-4)GlcNAc
# Method in brief: as §1
# [13] = molecular target: Neu5Ac(a2-6)Gal(b1-4)GlcNAc(b1-2)Man(a1-3)[Man(a1-6)]Man(b1-4)GlcNAc(b1-4)GlcNAc
# Method in brief: as §1
# [14] = molecular target: Neu5Ac(a2-6)Gal(b1-4)GlcNAc(b1-2)Man(a1-3)[Neu5Ac(a2-6)Gal(b1-4)GlcNAc(b1-2)Man(a1-6)]Man(b1-4)GlcNAc(b1-4)GlcNAc
# Method in brief: as §1
# [15] = molecular target: Neu5Ac(a2-6)Gal(b1-4)GlcNAc(b1-3)Gal(b1-4)GlcNAc(b1-3)Gal(b1-4)GlcNAc(b1-2)Man(a1-3)[Neu5Ac(a2-6)Gal(b1-4)GlcNAc(b1-3)Gal(b1-4)GlcNAc(b1-3)Gal(b1-4)GlcNAc(b1-2)Man(a1-6)]GalNAc
# Method in brief: as §1
# [16] = molecular target: Neu5Ac(a2-6)Gal(b1-4)GlcNAc(b1-3)Gal(b1-4)GlcNAc(b1-3)GalNAc
# Method in brief: as §1
# Neu5Ac(a2-6)GalNAc = molecular target: Neu5Ac(a2-6)GalNAc
# Method in brief: as §1
# [17] = molecular target: Neu5Ac(a2-8)Neu5Gc(a2-3)Gal(b1-4)GlcNAc
# Method in brief: as §1
# [18] = molecular target: Neu5Gc(a2-3)Gal(b1-3)GlcNAc
# Method in brief: as §1
# [19] = molecular target: Neu5Gc(a2-8)Neu5Gc(a2-3)Gal(b1-4)GlcNAc
# Method in brief: as §1
binder,measurement,setting,value
B1,glycan array binding signal (z-score),Gal3S(b1-3)GalNAc,-0.188
same,glycan array binding signal (z-score),Gal3S(b1-4)GlcNAc6S,-0.498
same,glycan array binding signal (z-score),Gal6S(b1-4)Glc,-0.297
same,glycan array binding signal (z-score),Gal6S(b1-4)GlcNAc,-0.673
same,glycan array binding signal (z-score),[1],0.488
same,glycan array binding signal (z-score),GalNAc(b1-3)GlcNAc,0.853
same,glycan array binding signal (z-score),GalNAc(b1-6)GalNAc,0.544
same,glycan array binding signal (z-score),[2],0.137
same,glycan array binding signal (z-score),[3],1.95
same,glycan array binding signal (z-score),[4],-0.513
same,glycan array binding signal (z-score),[5],2.14
same,glycan array binding signal (z-score),[6],1.91
same,glycan array binding signal (z-score),[7],0.27
same,glycan array binding signal (z-score),GlcNAc(b1-3)Man,0.915
same,glycan array binding signal (z-score),[8],-0.396
same,glycan array binding signal (z-score),[9],-0.461
same,glycan array binding signal (z-score),[10],0.745
same,glycan array binding signal (z-score),[11],-0.233
same,glycan array binding signal (z-score),[12],12.5
same,glycan array binding signal (z-score),[13],0.357
same,glycan array binding signal (z-score),[14],2.53
same,glycan array binding signal (z-score),[15],1.9
same,glycan array binding signal (z-score),[16],-1.62
same,glycan array binding signal (z-score),Neu5Ac(a2-6)GalNAc,0.869
same,glycan array binding signal (z-score),[17],-0.349
same,glycan array binding signal (z-score),[18],-0.645
same,glycan array binding signal (z-score),[19],-0.33
